Laboratory results from the supplement of paper PMC7156485.

How the values were obtained:
Conditions in all cases: concentration: 10 µM; 24 h
HCC1569 [1] = assay: cell number relative to DMSO (% of DMSO); higher = more cells (less growth inhibition / toxicity)
Outline: (§1)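 Cells were seeded at 800 per well in 384-well plates with RPMI containing 10% FBS; both HCC1569 and TDF lines were used. Compounds were added at 10 µM for 24 h at 37 °C, in triplicate, before fixation in 3.7% formaldehyde and staining with a rabbit anti-H1.0 antibody, an AlexaFluor 647 secondary and DAPI. H1.0 nuclear intensity or cell number is reported as percent of the plate control using the median of replicates, and HCC1569 values were smoothed for positional effects.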

TDF [2] = assay: as above
Outline: as §1

TDF [3] = assay: H1.0 immunofluorescence intensity relative to DMSO (% of DMSO); higher = stronger H1.0 induction, active = 120 or more
Outline: as §1

HCC1569 [4] = assay: H1.0 immunofluorescence intensity relative to DMSO (% of DMSO); higher = stronger H1.0 induction, active = 140 or more
Outline: as §1
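Throughout, for H1.0 immunofluorescence intensity relative to DMSO: TDF is a line of transformed human dermal fibroblasts of mesenchymal origin.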
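Throughout, for cell number relative to DMSO: TDF denotes transformed human dermal fibroblasts of mesenchymal origin.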

For C[C@@H](c1nc(-c2ccc(C#N)cc2)cs1)[C@](O)(Cn1cncn1)c1ccc(F)cc1F, the cell number (HCC1569 [1]) was 83.5, the cell number (TDF [2]) was 95 and the H1.0 immunofluorescence intensity (TDF [3]) was 111 (inactive). The H1.0 immunofluorescence intensity (HCC1569 [4]) was 129 (inactive).

With Cc1ccccc1C(C(=O)NC1CCCCC1)N(C(=O)Cn1ccnc1C)c1cccc(F)c1 (stereo unspecified) the cell number (HCC1569 [1]) was 94.3, the cell number (TDF [2]) was 106 and the H1.0 immunofluorescence intensity (TDF [3]) was 95.3 (inactive). The H1.0 immunofluorescence intensity (HCC1569 [4]) was 105 (inactive).

For CN(C)CCCn1cc(C2=C(c3c[nH]c4ccccc34)C(=O)NC2=O)c2ccccc21 [Bisindolylmaleimide I], the cell number (HCC1569 [1]) was 85.8, the cell number (TDF [2]) was 80.3 and the H1.0 immunofluorescence intensity (TDF [3]) was 111 (inactive). For the same compound, the H1.0 immunofluorescence intensity (HCC1569 [4]) was 131 (inactive).

COc1cc2c(CCNC(C)=O)c[nH]c2cc1O [6-Hydroxymelatonin] was tested, and the cell number (HCC1569 [1]) was 100, the cell number (TDF [2]) was 110 and the H1.0 immunofluorescence intensity (TDF [3]) was 91.4 (inactive). The H1.0 immunofluorescence intensity (HCC1569 [4]) was 94 (inactive).
